M1 ag parental = nonselective activator or artifact in parental CHO-K1 cells; Fluo-8 calcium fluorescence; scaled to maximal ATP response, vehicle zero; activation, % at 3 µM; hit rate 0.48% among 360,000; in the data active means activation above about 15%;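 further: untransfected CHO-K1 host cells lacking M1 receptor as counterscreen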
CHO-K1 Ca antag = nonselective inhibitor or artifact in parental CHO-K1 cells | ATP-induced calcium, Fluo-8 fluorescence | inhibition, % at 3 µM | hit rate 0.6% among 360,000 | AID 602250;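 active means inhibition above a per-plate cutoff, the plate's mean sample inhibition plus 3 SD, cut at about 24% in these data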
M1 antag = antagonists of human M1 muscarinic receptor; P11229; CHO-K1 hM1, Fluo-8 calcium fluorescence, ACh EC80 antagonist; inhibition, % at 3 µM; hit rate 1.3% among 360,000; AID 588852;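 active means percent inhibition above its own plate's cutoff, namely the mean of that plate's compound wells plus 3 SD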;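 further: peak over basal fluorescence ratio during 140 s after agonist addition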
Target sequence (P11229 whole entry, looked up): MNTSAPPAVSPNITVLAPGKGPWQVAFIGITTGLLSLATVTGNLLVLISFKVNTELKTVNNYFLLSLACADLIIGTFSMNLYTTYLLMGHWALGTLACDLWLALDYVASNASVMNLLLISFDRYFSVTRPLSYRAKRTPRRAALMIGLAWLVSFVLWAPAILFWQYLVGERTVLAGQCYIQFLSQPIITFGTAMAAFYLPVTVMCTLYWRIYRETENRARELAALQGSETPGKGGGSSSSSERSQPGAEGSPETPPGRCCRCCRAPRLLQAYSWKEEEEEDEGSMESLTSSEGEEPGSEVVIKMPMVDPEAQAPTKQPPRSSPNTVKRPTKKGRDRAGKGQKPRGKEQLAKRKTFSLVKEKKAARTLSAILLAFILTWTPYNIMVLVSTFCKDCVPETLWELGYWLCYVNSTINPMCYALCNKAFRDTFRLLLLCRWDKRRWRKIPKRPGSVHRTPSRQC
M1 PAM parental = counter-screen for M1 PAMs: effect in parental CHO-K1 cells; activation, % at 3 µM; ATP EC20, Fluo-8 calcium fluorescence; 0% at ATP EC20, 100% at ATP max; hit rate 0.02% among 360,000;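 active means activation above the run cutoff, the mean activation of all test compounds plus 3 SD, cut at about 40% in these data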;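 further: peak over basal fluorescence ratio in a 140 s read after ATP addition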
CHRM1 PAM = human CHRM1 positive allosteric modulation. P11229. CHO-K1 hM1, Fluo-8 calcium fluorescence, ACh EC20; 0% = ACh EC20, 100% = maximal ACh. activation, % at 3 µM. hit rate 0.088% among 360,000. AID 588819; in the data active means activation above about 19%, passing the limit was not always enough
M1 ag = activates human CHRM1 receptor; CHO-K1 hM1, Fluo-8 calcium fluorescence, agonist mode; 0% DMSO, 100% acetylcholine EC100; AID 588814; hit rate 0.33% among 360,000; activation, % at 3 µM;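 active means activation above the run's mean compound activation plus 3 SD, cut at about 16% in these data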;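 further: peak over basal fluorescence ratio within a 140 s kinetic read after compound addition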
Numbers stand for hits; - = inactive; . = not tested or not shown. Hits are enriched below; roughly 2.4% of the tested compounds scored in any of these assays.

SMILES	M1 ag parental	CHO-K1 Ca antag	M1 antag	M1 PAM parental	CHRM1 PAM	M1 ag
COC(=O)C(CC(=O)c1ccc(Br)cc1)n1nc(C)cc1C (stereo not drawn)	-	-	-	-	-	-
O=C(COC(=O)CNS(=O)(=O)c1ccc(Cl)cc1)NC1CCCCC1	-	-	-	-	-	-
CCOC(=O)c1c(NC(=O)CSc2nnc(-c3ccccc3C)n2C)sc(C(C)=O)c1C	-	-	46.4	-	-	-
Clc1cccc(CNc2ccn3nc(-c4ccccc4Cl)cc3n2)c1	-	-	-	-	-	-
COc1cccc(N2CCN(c3ncnc4c3[nH]c3ccc(F)cc34)CC2C)c1 (stereo not drawn)	-	55	83	-	-	-
Cc1sc2ncnc(NC3CCN(Cc4ccccc4)CC3)c2c1C	-	-	43	-	-	-
C=CCNC(=O)c1ccc(Cn2cc(C(F)(F)F)ccc2=O)cc1	-	-	-	-	-	-
Cc1ccccc1OCC(=O)N/N=C1\SCC(=O)N1Cc1ccccc1	-	-	-	-	-	-
Cc1cccc(N2C(=O)c3cccc4cccc(c34)C2=O)c1	-	-	-	-	-	-
CN(CC1CCCN(CCc2cccc(C(F)(F)F)c2)C1)C(=O)c1cc2ccccc2o1 (stereo not drawn)	-	-	52.0	-	-	-
COc1ccc(C(=O)OCC(=O)NCC2CCCCC2)c(OC)c1	-	-	-	-	-	-
C[C@@]12C(=O)N(c3cccc(F)c3)C(=O)N1[C@@H]1c3ccccc3OC[C@@H]1[C@H]2c1ccccc1	-	-	-	-	-	-
COc1ccc(Cl)cc1C(=O)NNC(=S)NC(=O)c1ccc(F)c(F)c1	-	-	-	-	-	37.1
O=C(O)c1ccc(-c2nc3ccccc3s2)o1	-	-	-	-	-	-
OC12CCCCC1C(c1ccc3c(c1)OCO3)N(Cc1ccc(F)cc1)CC2 (stereo not drawn)	27	-	-	-	-	-
Cc1sc(NC(=O)C2CCCO2)c(C(N)=O)c1C (stereo not drawn)	-	-	-	-	-	-
CSc1nsc(SCC(=O)Nc2ccccc2C(=O)O)n1	-	-	-	-	-	-
CCN(CC(=O)Nc1ccc(N2CCOCC2)cc1)C(=O)Cc1ccccc1	-	-	-	-	-	-
Cn1c(=S)c2[nH]c(SCCN3CCCC3)nc2n(C)c1=O	-	-	-	-	-	-
O=C(CN1CCCCCC1)N1c2ccccc2Sc2ccccc21	16.2	-	99.3	-	-	-
CN(C(=O)c1ccc(NC(=O)Cc2ccc(NC(=O)C3CCN(C(=O)C4CC4)CC3)cc2)cc1)C1CCCC1	-	-	-	-	27	-
CC(=O)c1ccc2c(c1)N(Cc1ccc3ccccc3c1)C(=O)C(C)S2 (stereo not drawn)	-	-	-	-	-	-
CC(C)S(=O)(=O)c1csc(C(=O)Nc2ccc(F)cc2)c1N	21	-	-	-	-	-
CC(C)C[C@H]1COc2cccc(N(C)CCO)c2S(=O)(=O)N1	-	-	.	-	.	.
COc1cccc(NC(=O)CN(C)C(=O)c2cc(-c3ccccc3)nn2-c2ccccc2)c1	-	-	-	-	24	-
SMILES	M1 ag parental	CHO-K1 Ca antag	M1 antag	M1 PAM parental	CHRM1 PAM	M1 ag
CNc1nc(NCc2ccccc2)c2sccc2n1	-	-	-	-	-	-
CC(C)NC(=O)N(C)C[C@@H]1Oc2c(NC(=O)Nc3ccccc3)cccc2C(=O)N([C@H](C)CO)C[C@H]1C	-	-	-	-	-	-
COc1ccc(-c2cnnn2-c2ccc([N+](=O)[O-])cc2)cc1	-	-	-	-	-	-
CC(C)(C)N1CC(C(=O)Nc2ccc(C(N)=O)cc2)CC1=O (stereo not drawn)	-	-	-	-	-	-
Cc1ccc(N2C(=O)C(CN3CCCC3)C2c2ccccc2)cc1 (stereo not drawn)	-	-	25.1	-	-	-
COC(CNC(=O)c1ccc2c(c1)ncn2-c1ccc(C)cc1C)OC	18	-	-	-	-	-
COCCN(CC(=O)Nc1cccc(C)c1C)C(=O)c1cc(-c2ccncc2)nc2ccccc12	-	-	34.4	-	-	-
O=[N+]([O-])c1ccc(N2CCN(C(=S)NCc3ccc(Cl)cc3)CC2)cc1	-	-	37	-	-	-
CCCCc1nc2cc(C(=O)NCc3ccccn3)ccc2o1	-	-	-	-	-	-
